Compounds with a hit are over-represented: about 27% of the library has one in this group of screens.
CYP2C9 inhib: inhibitors of human CYP2C9 | P11712 | 96,000 compounds, 20% hits | inhibition, % at 5 µM | CYP2C9 Supersomes, luciferin-H conversion, luminescence;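 active = blocking of liver enzyme CYP2C9 beyond about 50% at 5 µM, limit read from the data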
CYP2C9 activ: increases human cytochrome P450 2C9 activity; P11712; recombinant CYP2C9, luciferin-H conversion, luminescence; active compounds read high; factor 1 = untreated enzyme, 0 = blocked; activation factor at 5 µM; 96,000 compounds, 1.4% hits;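 active = activation factor of 2 or more for CYP2C9 at a 5 µM dose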;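 note: 0 = sulfaphenazole-blocked wells and 1 = vehicle-only wells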
CYP2C19 inhib: inhibitors of human CYP2C19. P33261. CYP2C19 Supersomes, luciferin-H EGE luminescence, 30 min. AID 778. 96,000 compounds, 21% hits. inhibition, % at 5 µM;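 active = CYP2C19 inhibition above a set limit at 5 µM in the primary screen, cut at about 50% in these data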;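 note: plate controls were negative control wells for no effect and 2.5 mM tranylcypromine positive control for full effect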
sEH act: activators of human soluble epoxide hydrolase; purified human sEH enzymatic activity, activator screen; activation, % at 2 µM; 91,000 compounds, 0.04% hits; AID 717; in the data active = activation above about 37%
Target sequence (P34913 whole entry, looked up): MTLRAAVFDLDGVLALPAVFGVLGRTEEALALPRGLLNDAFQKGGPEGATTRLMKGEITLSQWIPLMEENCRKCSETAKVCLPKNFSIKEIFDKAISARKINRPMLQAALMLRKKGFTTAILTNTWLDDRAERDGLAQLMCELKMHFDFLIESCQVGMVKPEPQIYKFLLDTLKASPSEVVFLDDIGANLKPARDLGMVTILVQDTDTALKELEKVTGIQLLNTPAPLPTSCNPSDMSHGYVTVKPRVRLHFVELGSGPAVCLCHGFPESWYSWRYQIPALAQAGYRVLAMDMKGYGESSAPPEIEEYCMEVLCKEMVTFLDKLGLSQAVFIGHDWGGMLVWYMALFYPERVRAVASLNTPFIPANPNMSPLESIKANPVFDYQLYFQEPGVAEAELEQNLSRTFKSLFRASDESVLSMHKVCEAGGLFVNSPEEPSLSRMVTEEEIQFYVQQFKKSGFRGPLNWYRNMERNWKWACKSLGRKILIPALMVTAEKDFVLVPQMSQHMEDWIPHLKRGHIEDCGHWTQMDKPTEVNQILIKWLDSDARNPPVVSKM
sEH inh: blocks human soluble epoxide hydrolase activity. P34913. recombinant human sEH enzymatic activity assay. inhibition, % at 2 µM. 91,000 compounds, 0.34% hits. AID 707; in the data active = inhibition above about 80%
CYP2C19 activ: activators of human cytochrome P450 2C19. recombinant CYP2C19, luciferin-H EGE luminescence; active compounds read high; 0 = fully inhibited enzyme, 1 = untreated enzyme. 96,000 tested, under 10 active. AID 1025. activation factor at 5 µM. P33261;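 active = activation factor of at least 2 at 5 µM in the primary screen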;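 note: 0 = wells with 2.5 mM tranylcypromine and 1 = vehicle-only wells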
* marks the source's active call; other numbers are inactive results; . = no result shown.

SMILES	CYP2C9 inhib	CYP2C9 activ	CYP2C19 inhib	sEH act	sEH inh	CYP2C19 activ
CCNC(=O)CN(CCc1ccccc1)S(C)(=O)=O	18.4	0.8	71.7*	11.9	-14.1	0.3
Cc1ccc(NC(=O)CC(O)(C(F)(F)F)C(F)(F)F)c(Br)c1	86.4*	0.1	86.6*	-6.3	11.3	0.1
CCc1cc(C(=O)O)c(NC(=O)C(c2ccccc2)c2ccccc2)s1	97.4*	0	2.7	-14.7	14.7	1
CCc1ccccc1NC(=O)CSc1nnc(Cn2nnc3ccccc32)n1C	.	.	.	-5.3	9.9	.
CC(C)(C)n1nnnc1C(c1cccs1)N1CCN(Cc2ccc3c(c2)OCO3)CC1 (stereo not given)	38.3	0.6	52.7*	5.3	-1.6	0.5
CCC(=O)Nc1cccc(-c2nc3ccccc3o2)c1	21.9	0.8	53.5*	-0.7	2.0	0.5
Cc1ccc(O)c(C(=O)c2coc(=N)c(C(=O)NC(C)C)c2)c1	-7.1	1.1	33.2	5.2	-2.4	0.7
CC(C)Oc1snc(Cl)c1C(N)=O	-11.3	1.1	14.6	-10.0	11.2	0.9
CCN1CCN(C(=O)c2ccc(COc3ccc(Cl)cc3)o2)CC1	1.1	1	-2.9	7.8	-4.2	1
CCc1c(C)c(C#N)c2nc3ccccc3n2c1N1CCN(c2cc(C)ccn2)CC1	67.4*	0.3	21.7	-7.8	9.5	0.8
CN(CC(=O)Nc1cccnc1)S(=O)(=O)c1ccccc1	19.4	0.8	14.4	-8.8	7.6	0.9
CCNS(=O)(=O)c1ccc(OC)c(C)c1	-174.5	2.7*	24.1	11.2	-7.9	0.8
CC(=O)N1CCC(=NNS(=O)(=O)c2ccc(C)c([N+](=O)[O-])c2)CC1	-18.0	1.2	-3.7	14.8	-13.2	1
O=C(Cn1ncc2c1-c1ccccc1OC2)N1CCN(Cc2ccc3c(c2)OCO3)CC1	68.4*	0.3	7.8	10.8	-6.9	0.9
COc1cc(OC)c(-c2nc3cnccc3n2C)cc1OC	35.3	0.6	75.4*	-2.5	5.4	0.2
Cc1ccc(-n2c(Cc3cccs3)nnc2SCC(=O)Nc2ccc(S(N)(=O)=O)cc2)cc1	74.1*	0.3	63.4*	4.3	-4.9	0.4
Cc1ccccc1NC(=O)CSc1nc(Nc2ccccc2)nc(N2CCOCC2)n1	62.1*	0.4	49.0	6.4	-3.7	0.5
O=C(Nc1ccc(OC(F)(F)C(F)F)c(NC(=O)c2ccc(F)cc2)c1)c1ccc(F)cc1	.	.	.	-9.1	7.2	.
O=C(c1cc2c(ccc3ccccc32)oc1=O)N1CCCC1	72.6*	0.3	-0.5	3.8	-5.0	1
CN(C)c1ccc(NC(=O)Cn2c(=O)n(Cc3ccccc3)c(=O)c3ccccc32)cc1	3.4	1	-8.3	.	.	1.1
Cn1nc(C(F)(F)F)c(/C=N/OC(=O)c2ccccc2)c1Sc1ccc(Cl)cc1	89.0*	0.1	33.6	-2.8	4.8	0.7
CSc1ccccc1-n1nnnc1SCC(=O)Nc1ccccc1C	-231.8	3.3*	87.0*	-5.5	5.8	0.1
Cc1cc2c(cc(C(=O)OCC(=O)NCc3cccs3)n2C(C)C)o1	64.8*	0.4	50.0*	-9.4	5.4	0.5
COc1nc2ccc(C)cc2cc1-c1noc(-c2ccccc2)n1	35.6	0.6	13.0	4.4	-6.2	0.9
O=C(Nc1ccc(F)cc1)N1CCN(c2ccc3nnc(-c4ccc(F)cc4)n3n2)CC1	55.2*	0.4	50.5*	-23.4	23.9	0.5
SMILES	CYP2C9 inhib	CYP2C9 activ	CYP2C19 inhib	sEH act	sEH inh	CYP2C19 activ
CCn1c(=N)n(CCOc2ccc(OC)cc2)c2ccccc21	-4.5	1	23.7	4.4	-2.2	0.8
O=C(NC1CCCC1)c1cccc(S(=O)(=O)N2CCCCC2)c1	24.2	0.8	8.2	-30.8	32.8	0.9
CC1(C)Cc2c(C#N)c(N3CCN(C(=O)c4ccco4)CC3)nc(-c3ccco3)c2CS1	.	.	.	17.8	-17.9	.
Cc1ccccc1C(=O)Nc1cccc(NC(=O)c2ccc(-c3ccc(Br)cc3)o2)c1	55.5*	0.4	17.5	-15.4	16.2	0.8
O=S(=O)(N/N=C\C=C\c1ccccc1)c1ccc(Br)cc1	97.4*	0	47.9	3.0	-2.9	0.5
O=P(CCC(F)(F)F)(CCC(F)(F)F)CCC(F)(F)F	-9.6	1.1	-9.2	-6.5	5.7	1.1
COc1ccc(NC(=O)C(c2ccc(C)cc2)N(C)C(=O)c2cnccn2)cc1 (stereo not given)	53.3*	0.5	51.8*	.	.	0.5
